“And” between values parts separate entries of the source, which are not always exact repeats. Equal values may be shown once. This is part of a sample that, as a whole, favours compounds with a hit. Of some 79,000 tested, about 15% had one in any assay. The source holds several records for some structures; these can differ, active in one and inactive in another. The source made the active and inactive calls. No stated cut-off is given here; in the data, active means growth inhibition above about 70%; inactive means the rest.
Key:
[1] = NCI Yeast Anticancer Drug Screen. Data for the rad52 strain (AID 147);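 further: 0% = growth of vehicle-treated control cultures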; settings: S. cerevisiae rad52 mutant growth inhibition, stronger effect = higher value
Summary of the method: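 Screen used a yeast mutant impaired in DNA repair. After compound exposure, growth was measured. Values reflect inhibition compared with vehicle-treated cells.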

[2] = NCI Yeast Anticancer Drug Screen. Data for the wt1 strain (AID 149);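 further: 0% = growth of vehicle-treated wt1 cultures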; settings: S. cerevisiae wt1 strain (SPY 50644) growth inhibition, stronger effect = higher value
Summary of the method: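 Measured: growth of wt1 yeast under compound versus vehicle treatment, reported as inhibition.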

[3] = NCI Yeast Anticancer Drug Screen. Data for the rad50EPP+ strain (AID 151);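 further: 0% = growth of vehicle-treated control cultures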; settings: S. cerevisiae rad50 mutant strain, stronger effect = higher value
Summary of the method: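 Exposing the rad50EPP+ strain to each compound, growth was compared with vehicle-only cultures to give inhibition.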

[4] = NCI Yeast Anticancer Drug Screen. Data for the mgt1 strain (AID 153); settings: S. cerevisiae mgt1 mutant growth inhibition, stronger effect = higher value
Summary of the method: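 Genetically defined yeast (mgt1) treated with compound; inhibition of growth expressed against vehicle-treated controls.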

[5] = NCI Yeast Anticancer Drug Screen. Data for the rad50 strain (AID 155);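 further: 0% = growth of vehicle-only cultures of the same strain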; settings: S. cerevisiae rad50 strain growth inhibition, stronger effect = higher value
Summary of the method: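 Growth of the mutant yeast was measured after compound exposure and referenced to vehicle-treated cultures.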

[6] = NCI Yeast Anticancer Drug Screen. Data for the mec2-1 strain (AID 157); settings: S. cerevisiae mec2-1 strain, stronger effect = higher value
Summary of the method: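 Readout is yeast growth inhibition, normalised to vehicle-treated controls, in the mec2-1 strain exposed to compound.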

[7] = NCI Yeast Anticancer Drug Screen. Data for the rad14 strain (AID 159);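 further: 0% = growth of vehicle-treated control cultures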; settings: S. cerevisiae rad14 strain growth inhibition, stronger effect = higher value
Summary of the method: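 Here, inhibition of yeast growth was measured after compound exposure, using a strain with a genetic defect in DNA damage repair and vehicle-treated cultures as the reference.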

[8] = NCI Yeast Anticancer Drug Screen. Data for the sgs1 mgt1 strain (AID 161);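 further: 0% = growth of cultures given vehicle only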; settings: S. cerevisiae sgs1 mgt1 strain, stronger effect = higher value
Summary of the method: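 Percent growth inhibition was derived by comparing compound-exposed mutant yeast with vehicle-exposed cultures. The strain carries alterations in DNA damage repair.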

[9] = NCI Yeast Anticancer Drug Screen. Data for the CLN2oe strain (AID 163);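 further: 0% = growth of vehicle-only control cultures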; settings: S. cerevisiae CLN2oe strain, stronger effect = higher value
Summary of the method: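 Values reflect how much compound exposure reduced yeast growth, referenced to vehicle-exposed cells. Assay organism is a strain with a defined genetic change affecting cell-cycle control.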

[10] = NCI Yeast Anticancer Drug Screen. Data for the cln2 rad14 strain (AID 165);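 further: 0% = growth equal to vehicle treated cultures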; settings: S. cerevisiae cln2 rad14 strain, stronger effect = higher value
Summary of the method: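 Relative to vehicle controls, growth inhibition of compound-treated cln2 rad14 yeast was recorded.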

[11] = NCI Yeast Anticancer Drug Screen. Data for the bub3 strain (AID 167); settings: S. cerevisiae bub3 mutant strain, stronger effect = higher value
Summary of the method: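 Whole-cell yeast assay. The mutant strain was incubated with compounds, and growth inhibition was determined by comparison with vehicle-treated cells.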

[12] = NCI Yeast Anticancer Drug Screen. Data for the wt2 strain (AID 169);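 further: 0% = growth of vehicle-treated yeast cultures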; settings: S. cerevisiae wt2 strain growth inhibition, stronger effect = higher value
Summary of the method: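 Values express reduction in yeast growth under compound treatment, referenced to vehicle-treated cells.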

[13] = NCI Yeast Anticancer Drug Screen. Data for the mlh1 strain (AID 171);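 further: 0% = growth of vehicle-treated control cultures of the same strain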; settings: S. cerevisiae mlh1 strain growth inhibition, stronger effect = higher value
Summary of the method: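 Steps: expose the defined-mutant yeast strain to compound; expose a parallel culture to vehicle; measure growth; express compound effect as inhibition relative to the vehicle culture.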

[14] = NCI Yeast Anticancer Drug Screen. Data for the sgs1 strain (AID 173);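 further: 0% = growth of vehicle-only control cultures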; settings: S. cerevisiae sgs1 mutant, stronger effect = higher value
Summary of the method: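 Treat defined-mutant yeast with compound; measure growth; calculate inhibition relative to vehicle-treated cells.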

[15] = NCI Yeast Anticancer Drug Screen. Data for the mlh1 rad18 strain (AID 175); settings: S. cerevisiae mlh1 rad18 strain growth inhibition, stronger effect = higher value
Summary of the method: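 Test agents were incubated with a yeast strain of defined genotype (DNA damage repair defect). Inhibition of growth was derived by comparison with vehicle-exposed cultures.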

[16] = NCI Yeast Anticancer Drug Screen. Data for the rad18 strain (AID 177); settings: S. cerevisiae rad18 mutant growth inhibition, stronger effect = higher value
Summary of the method: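 A genetically defined yeast mutant impaired in DNA damage repair was treated with test compounds, then its growth was measured against cultures receiving vehicle alone.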

[17] = at 5.0 µM (retest, dose inferred, filed as 0.5)
[18] = at 50.0 µM (retest, dose inferred, filed as 5.0)

Measured: growth inhibition

CC1=C(SCc2ccccc2)C(=O)c2ccccc2C1=O
active: [1]; at 33.0 µM 81% | [1]; at 100.0 µM 90% | [2]; at 100.0 µM 91% | [4]; at 100.0 µM 89% | [5]; [17] 99% | [5]; at 33.0 µM 81% | [5]; [18] 91% | [5]; at 100.0 µM 87% | [6]; [17] 98% | [6]; at 33.0 µM 74% | [6]; [18] 92% | [6]; at 100.0 µM 90% | [7]; at 33.0 µM 85% | [7]; at 100.0 µM 92% | [8]; at 50.0 µM 71.3% | [9]; at 100.0 µM 80% | [11]; at 33.0 µM 84% | [11]; at 50.0 µM 79% | [11]; at 100.0 µM 90% | [12]; at 33.0 µM 75% | [12]; at 100.0 µM 92% | [13]; at 100.0 µM 89% | [14]; at 33.0 µM 76% | [14]; at 100.0 µM 90% | [15]; [17] 99% | [15]; [18] 92% | [15]; at 50.0 µM 73.5% | [16]; at 33.0 µM 79% | [16]; at 100.0 µM 90%
inactive: [1]; at 1.2 µM -28% | [1]; at 3.7 µM -24% | [1]; at 11.0 µM 4% | [2]; at 1.2 µM -15% | [2]; at 3.7 µM -15% | [2]; at 11.0 µM -7% | [2]; at 33.0 µM 64% | [3]; at 1.2 µM -28% | [3]; at 3.7 µM -20% | [3]; at 11.0 µM -4% | [3]; at 33.0 µM 35% | [3]; at 100.0 µM 59% | [4]; at 1.2 µM -74% | [4]; at 3.7 µM -64% | [4]; at 11.0 µM -51% | [4]; at 33.0 µM 43% | [5]; at 1.2 µM -12% | [5]; at 3.7 µM -22% | [5]; at 11.0 µM 8% | [5]; at 50.0 µM 68.9% | [6]; at 1.2 µM -78% | [6]; at 3.7 µM -69% | [6]; at 11.0 µM -68% | [6]; at 50.0 µM 51.1% | [7]; at 1.2 µM -32% | [7]; at 3.7 µM -37% | [7]; at 11.0 µM -35% | [8]; [17] -23% | [8]; [18] 34% | [9]; at 1.2 µM -44% | [9]; at 3.7 µM -22% | [9]; at 11.0 µM -27% | [9]; at 33.0 µM 63% | [10]; [17] 44% | [10]; [18] 53% | [10]; at 50.0 µM 46.2% | [11]; at 1.2 µM -14% | [11]; at 3.7 µM -17% | [11]; [17] 20% | [11]; at 11.0 µM 26% | [11]; [18] 64% | [12]; at 1.2 µM -19% | [12]; at 3.7 µM -40% | [12]; at 11.0 µM -10% | [13]; at 1.2 µM -43% | [13]; at 3.7 µM -29% | [13]; at 11.0 µM -19% | [13]; at 33.0 µM 62% | [14]; at 1.2 µM -53% | [14]; at 3.7 µM -56% | [14]; at 11.0 µM -29% | [16]; at 1.2 µM -23% | [16]; at 3.7 µM -46% | [16]; at 11.0 µM -27%

O=c1ccc(=O)n(-c2ccccc2)[nH]1
active: [1]; at 33.0 µM 79% | [1]; at 100.0 µM 97% | [2]; at 33.0 µM 71% | [2]; at 100.0 µM 95% | [3]; at 33.0 µM 75% | [3]; at 100.0 µM 87% | [4]; at 33.0 µM 70% | [4]; at 100.0 µM 97% | [5]; at 33.0 µM 82% | [5]; [18] 90% | [5]; at 100.0 µM 95% | [6]; at 33.0 µM 78% | [6]; [18] 95% | [6]; at 100.0 µM 98% | [7]; at 100.0 µM 96% | [8]; [18] 84% | [9]; at 33.0 µM 71% | [9]; at 100.0 µM 97% | [10]; [18] 79% | [11]; at 33.0 µM 83% | [11]; [18] 97% | [11]; at 100.0 µM 98% | [12]; at 100.0 µM 93% | [13]; at 33.0 µM 87% | [13]; at 100.0 µM 99% | [14]; at 33.0 µM 89% | [14]; at 100.0 µM 98% | [15]; [18] 95% | [16]; at 33.0 µM 84% | [16]; at 100.0 µM 94%
85% (active) and -26.4% (inactive): [6]; at 50.0 µM
91.3% (active) and -13.6% (inactive): [8]; at 50.0 µM
inactive: [1]; at 1.2 µM -29% | [1]; at 3.7 µM -11% | [1]; at 11.0 µM 17% | [2]; at 1.2 µM -16% | [2]; at 3.7 µM -10% | [2]; at 11.0 µM 29% | [3]; at 1.2 µM -24% | [3]; at 3.7 µM -5% | [3]; at 11.0 µM 38% | [4]; at 1.2 µM 0% | [4]; at 3.7 µM 19% | [4]; at 11.0 µM 35% | [5]; at 1.2 µM -14% | [5]; at 3.7 µM -3% | [5]; [17] 25% | [5]; at 11.0 µM 28% | [6]; at 1.2 µM -23% | [6]; at 3.7 µM -24% | [6]; [17] -17% | [6]; at 11.0 µM 2% | [7]; at 1.2 µM -12% | [7]; at 3.7 µM -9% | [7]; at 11.0 µM 4% | [7]; at 33.0 µM 60% | [8]; [17] 1% | [9]; at 1.2 µM 7% | [9]; at 3.7 µM 20% | [9]; at 11.0 µM 29% | [10]; [17] 18% | [10]; at 50.0 µM 58.5% and -14.5% | [11]; at 1.2 µM -13% | [11]; at 3.7 µM -23% | [11]; [17] 41% | [11]; at 11.0 µM 2% | [12]; at 1.2 µM -15% | [12]; at 3.7 µM -10% | [12]; at 11.0 µM 1% | [12]; at 33.0 µM 66% | [13]; at 1.2 µM -2% | [13]; at 3.7 µM -4% | [13]; at 11.0 µM 30% | [14]; at 1.2 µM 15% | [14]; at 3.7 µM 27% | [14]; at 11.0 µM 58% | [15]; [17] 38% | [16]; at 1.2 µM -20% | [16]; at 3.7 µM 3% | [16]; at 11.0 µM 47%
79.4% (active) and -20.1% (inactive): [15]; at 50.0 µM
85.3% (active) and -33% (inactive): [5]; at 50.0 µM
86.2% (active) and -25.4% (inactive): [11]; at 50.0 µM
